Assay outcomes deposited in PubChem BioAssay by The Scripps Research Institute Molecular Screening Center.
HGIII-sPLA2 inh: human group III sPLA2 inhibitors, primary screen, biochemical, QFRET, BODIPY PC-A2 liposome substrate. 0.56% of 370,000 active. QFRET BODIPY PC-A2 liposome hydrolysis, fluorescence. inhibition, % at 12.2 µM. AID 743126, 2013. Group 3 secretory phospholipase A2 (Homo sapiens), Q9NZ20;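 active = inhibition above mean plus 3 SD of compounds lying within the high and low control bounds, cut at about 19% in these data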;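 note: 0% = median of test compound wells and 100% = no enzyme DMSO wells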
proKLK7 act: proKLK7 zymogen activators, primary screen, biochemical, fluorescence intensity. purified proKLK7, EDANS-DABCYL substrate fluorescence; 100% is mature enzyme control, 0% vehicle. activation, % at 7 µM. 0.9% of 370,000 active. AID 652039, 2013;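 active = activation above the mean of all tested compounds plus 3 SD, computed per campaign excluding outliers beyond control limits, cut at about 13% in these data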
Target sequence (P49862 whole entry, looked up): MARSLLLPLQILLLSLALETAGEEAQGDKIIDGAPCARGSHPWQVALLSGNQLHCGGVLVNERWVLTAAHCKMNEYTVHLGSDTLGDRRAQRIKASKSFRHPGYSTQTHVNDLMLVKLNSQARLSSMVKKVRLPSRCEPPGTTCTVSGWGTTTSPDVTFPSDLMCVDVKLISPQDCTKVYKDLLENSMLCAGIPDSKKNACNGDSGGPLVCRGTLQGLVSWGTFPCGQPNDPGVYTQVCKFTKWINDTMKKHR
PLCb3 inh: human PLC-beta3 inhibitors, primary screen, biochemical, fluorescence; 1-phosphatidylinositol 4,5-bisphosphate phosphodiesterase beta-3 (Homo sapiens), Q01970; Purified PLC-beta3, fluorogenic substrate; inhibition, % at 12.2 µM; 0.18% of 370,000 active; AID 720704, 2013; in the data active = inhibition above about 11%;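 note: 0% = median of compound wells on plate and 100% = full blocker control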
ADAM17 inh: ADAM17 inhibitors, primary screen, biochemical, QFRET; Disintegrin and metalloproteinase domain-containing protein 17 (Homo sapiens), P78536; recombinant ADAM17, EDANS/DABCYL FRET peptide cleavage; inhibition, % at 6.95 µM; 0.83% of 370,000 active; AID 720648, 2013;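 active = inhibition above the mean of compounds lying between control limits plus 3 SD, set per campaign, cut at about 8.5% in these data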;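 note: 0% = DMSO-only wells as the low control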
ADAM10 inh: human ADAM10 inhibitors, primary screen, biochemical, QFRET, HTS; recombinant ADAM10, EDANS/DABCYL FRET peptide cleavage, 3 h; inhibition, % at 7 µM; 0.62% of 370,000 active;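 active = inhibition above a per-campaign cutoff equal to the mean of compounds falling between control-based bounds plus 3 SD, cut at about 20% in these data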;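 note: 0% = DMSO wells while the 100% control is not disclosed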
PLC-gamma1 inh: PLC-gamma1 enzyme inhibitors, primary screen, biochemical, fluorescence, purified enzyme | 1-phosphatidylinositol 4,5-bisphosphate phosphodiesterase gamma-1 (Homo sapiens), P19174 | fluorogenic substrate | inhibition, % at 12.2 µM | 0.84% of 370,000 active; in the data active = inhibition above about 9.5%
KLK7 act conf: proKLK7 zymogen activators, confirmation, biochemical, fluorescence intensity, triplicate; AID 686949, 2013; activation, % at 7 µM; purified proKLK7, EDANS-DABCYL substrate fluorescence; scaled: vehicle 0, mature enzyme 100; 68% of 3,200 active; shares compounds with proKLK7 act;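 active = activation, as change over the incubation, above the mean of all tested compounds plus 3 SD, cut at about 13% in these data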
EDANS-DABCYL int: EDANS-DABCYL substrate optical interference, artefact control for kallikrein-7 zymogen activator project, biochemical, fluorescence intensity, high throughput | shares compounds with proKLK7 act | no enzyme, 4 h; solvent 0%, active enzyme control 100% | activation, % at 7 µM | 80% of 3,200 active;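 active = activation above the all-compound mean plus 3 SD, ignoring values outside control-based bounds, cut at about 4.8% in these data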;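 note: value is the 4 h activation minus the activation read at time zero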
EDANS interf: counter-screen for kallikrein-7 activators: EDANS-DABCYL interference, dose response; shares compounds with proKLK7 act; EDANS-DABCYL peptide fluorescence interference, no enzyme; EC50, µM; 20% of 250 active; AID 720493;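 active = compounds that raise the fluorescence signal in this interference counterscreen, with EC50 at or below 10 µM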;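 note: intact quenched peptide substrate alone read at 355 nm excitation and 520 nm emission; signal is fluorescence gain from T0 to T4 after four hours at room temperature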
* marks the source's active call; other numbers are inactive results; i = inactive; · = not tested or not shown. The list is not random: actives were taken first. Their share in the collection is about 3.4%.

SMILES	HGIII-sPLA2 inh	proKLK7 act	PLCb3 inh	ADAM17 inh	ADAM10 inh	PLC-gamma1 inh	KLK7 act conf	EDANS-DABCYL int	others
Oc1c(C=C2N=c3ccccc3=N2)sc(=S)n1-c1ccccc1	4.4	-0.3	-4.4	-1.5	-4.2	0.5	·	·
CN1CC=C2C(C#N)=C(N)C(C#N)(C#N)C(Cc3ccccc3)C2C1 (stereo not given)	-13.8	23.8*	-452.7	-176.1	i	-371.2	12.0	9.3*
CCc1ccccc1NC(=O)CN(C)C(=O)COC(=O)c1c(Cl)cccc1Cl	-2.3	-0.4	-7.1	-5.0	-0.9	3.5	·	·
O=C(O)c1cn(-c2ccc(F)cc2)c2cc(N3CCNCC3)c(F)cc2c1=O	14.9	14.6*	-117.0	-114.4	-435.1	-82.8	5.6	3.9
COC(=O)[C@]12C[C@H](CC(=O)NCCCCc3ccccc3)C(=O)N(Cc3cccc4ccccc34)C1=C[C@H](COCc1ccccc1)O[C@@H]2C	-19.4	-0.7	-2.0	-0.9	8.6	-0.6	·	·
O=C1C=C(N2CCOCC2)c2cccc3cccc1c23	-50.6	26.9*	-81.4	-12.3	-24.2	-65.1	-0.4	0.7
COc1ccc([N+](=O)[O-])cc1NS(=O)(=O)c1ccccc1	10.0	0.2	4.4	-2.9	0.2	1.5	·	·
O=[N+]([O-])c1ccccc1N/N=C/c1c[nH]c2ccccc12	14.1	0.2	1.4	-1.8	-3.2	4.9	·	·
Cc1ccc2c(c1)-c1c(cnn1CC(=O)NCCc1ccc(O)cc1)CO2	-4.7	-0.4	5.0	-2.4	-4.5	1.7	·	·
CCC(NC(=O)COc1cc2c(c3oc(=O)c(C)c(C)c13)CCC(C)(C)O2)C(=O)O (stereo not given)	5.5	37.6*	i	i	i	i	72.7*	73.6*
CN1C(=O)c2cccc3c(S(=O)(=O)NCc4ccco4)ccc1c23	2.8	21.4*	i	-235.0	i	i	14.3*	14.1*
Cc1ccc(C2=CC(c3ccc(C)cc3)n3ncnc3N2)cc1 (stereo not given)	2.9	32.0*	i	-140.3	-478.1	i	9.2	-5.5
Cc1ccc(S(=O)(=O)NC(=S)c2ccccc2)cc1	3.6	0.0	-5.1	-1.5	1.2	2.1	·	·
COc1ccc2nc3cc(Cl)ccc3c(Nc3ccc(O)c(CN4CCN(C)CC4)c3)c2c1	0.2	22.4*	-377.0	-110.8	-482.6	-310.2	32.2*	22.4*	EDANS interf=>69.5
COC(CNC(=O)c1coc2nc3ccccc3nc12)OC	15.7	46.6*	-408.0	i	i	-298.1	282.0*	269.1*
O=C1NCCN1CCN1C(=O)c2ccccc2NC1c1ccccc1 (stereo not given)	-1.9	20.4*	i	i	i	i	29.9*	33.0*
COc1ccc(OCC(O)COc2ccc(C(=O)O)cc2)cc1 (stereo not given)	2.8	0.3	5.6	-0.8	4.6	3.7	·	·
CNc1ccc(-c2cccc(CO)c2)cn1	2.8	20.0*	-448.7	i	i	-364.1	23.9*	16.2*	EDANS interf=>69.5
COc1ccc(C2C=C(c3ccc(C)c(C)c3)Nc3ncnn32)c(OC)c1OC (stereo not given)	-8.1	18.1*	i	-72.8	-314.9	i	23.8*	30.5*
CNC(=O)c1ccc(Nc2nnc(-c3ccc(C(N)=O)cc3)c3ccccc23)cc1	2.4	132.8*	-301.9	0.9	1.6	-213.1	7.2	108.3*
Cc1ccc(-c2c(NC(=O)c3ccccc3)nc3ncccn23)cc1	9.9	8.4	-402.0	-94.5	-331.6	-316.4	·	·
